We go through five molecules from PubChem BioAssay (NCATS).

Unmarked numbers belong to inactive results. Results filed as inconclusive are left out. Activity calls are given as the source filed them. Calls come from the whole dose curve; as a rule, active = well fitted curve in the direction sought with a large enough effect; inconclusive = small, poorly fitted or top-dose-only effect, or another doubt; inactive = no such curve, though single readings can be large; an effect the other way counts as inactive or inconclusive.

The target of assay [1] is Tyrosine-protein kinase Yes (Homo sapiens) (UniProt P07947). The assay is described as follows: qHTS for small molecule inhibitors of Yes1 kinase: Primary Screen (AID 686947). Note: potency is the fitted concentration of half-maximal effect; nearly all actives have a fitted effect of over 60% in size. The method, boiled down:
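ADP-Glo luminescence reports ADP formed by 4 nM Yes1 phosphorylating poly(E4Y) (0.3 mg/mL) with 0.1 mM ATP for 60 min at room temperature, following 20 min compound preincubation; normalised between DMSO wells with and without enzyme.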

A short description of assay [2]: qHTS for small molecule inhibitors of Yes1 kinase: Counter Assay (AID 686950).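 Note: no kinase present so only ADP-Glo detection of a fixed ADP amount is tested; luminescence from ADP-Glo reporting ADP in a fixed ATP and ADP mixture; series mostly up to about 77 µM; 0% = DMSO wells with ATP plus ADP and -100% = ATP-only wells without ADP.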 The method, boiled down: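 Measuring interference with ADP-Glo, the assay ran 60 min at room temperature on an ATP/ADP mix lacking enzyme. Values were normalized to ATP-plus-ADP (maximum) and ATP-only (minimum) DMSO controls.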
Assay [3] addresses Calcium and integrin-binding protein 1 (Homo sapiens) (UniProt Q99828). Briefly: Primary qHTS for Identification of Calcium Integrin Binding Protein 1 (CIB1) Competitor (AID 1508620).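 Note: GST tagged CIB1 binding a fluorescein labelled alphaIIb integrin peptide tracer; top concentration of the series differs between compounds; % is set by controls: 0 for no effect and ±100 for the full control effect.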 In a few lines: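 Fluorescence polarization competition: CIB1-GST (1 uM final) preincubated with compound 15 min at room temperature, then FITC-labeled alphaIIb peptide (100 nM final) added for another 15 min. Polarization read at Ex 480/Em 540.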
A general note: In qHTS, concentration-response curves come from the screen itself.

In assay [4] the target is N-terminal Xaa-Pro-Lys N-methyltransferase 1 (Homo sapiens) (UniProt Q9BV86). Briefly: Confirmatory qHTS for Inhibitors of N-terminal methyltransferase 1 (NTMT1): MTaseGlo Assay (AID 1645874). Note: potency is the fitted concentration of half-maximal effect; nearly all actives have a fitted effect of over 65% in size. In a few lines: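 Room-temperature NTMT1 reaction, 30 min, with 100 uM SAM and 1 uM SPKRIA substrate; enzyme 125 nM. Read-out: MTase-Glo luminescence, normalized to no-enzyme and DMSO controls.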

The target of assay [5] is Rap guanine nucleotide exchange factor 3 (Homo sapiens) (UniProt O95398). Briefly: Confirmatory qHTS for antagonist of cAMP-regulated guanine nucleotide exchange factor 3 (EPAC1) (AID 1645880).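 Note: plate controls were DMSO only for no effect and full effect of the ATA control for full effect; nearly all actives have a fitted effect of over 55% in size.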 In a few lines: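 Released BODIPY-GDP fluoresces less than Rap1-bound BODIPY-GDP; the signal is followed at 480/540 nm at 5-min intervals over 30 min, after 5 min at room temperature. Reactions contain 100 nM EPAC1, 250 nM RAP1B-BODIPY-GDP and 50 uM GDP; results are normalized to ATA and DMSO.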

For assay [6] the target is unchanged. The assay is described as follows: Confirmatory qHTS for agonist of cAMP-regulated guanine nucleotide exchange factor 3 (EPAC1) (AID 1645881).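 Note: EPAC1 catalysed release of BODIPY-GDP from Rap1B seen as fluorescence loss; 100% = effect of cAMP agonist control; nearly all actives have a fitted effect of over 75% in size.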
The target in assay [7] is Rap guanine nucleotide exchange factor 4 (Homo sapiens) (UniProt Q8WZA2). Briefly: Confirmatory qHTS for agonist of cAMP-regulated guanine nucleotide exchange factor 4 (EPAC2) (AID 1645884).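 Note: nucleotide exchange releases bodipy-GDP from Rap1 and this lowers its fluorescence; % is set by controls: 0 for no effect and ±100 for the full control effect; nearly all actives have a fitted effect of over 65% in size.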
Assay [8] deals with Rap guanine nucleotide exchange factor 3 (Homo sapiens) (UniProt O95398). The assay is described as follows: Counterscreen qHTS for antagonist of cAMP-regulated guanine nucleotide exchange factor 3 (EPAC1) (AID 1645888). Note: % of control where 0% means no effect. In a few lines: (§1)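 Measured: fluorescence of BODIPY-GDP bound to Rap1B, which falls as exchange proceeds. Conditions include 50 uM competing GDP, 5 and 30 min reads, and a later cAMP challenge for antagonist detection.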
For orientation: The purpose of a counterscreen is to sort out artefacts and off-target activity.

The target is the same in assay [9]. Briefly: Counterscreen qHTS for agonist of cAMP-regulated guanine nucleotide exchange factor 3 (EPAC1) (AID 1645889). Note: % of control where 0% means no effect; nearly all actives have a fitted effect of over 40% in size. The method, boiled down: as §1
Assay [10] deals with Rap guanine nucleotide exchange factor 4 (Homo sapiens) (UniProt Q8WZA2). The assay is described as follows: Confirmatory qHTS for antagonist of cAMP-regulated guanine nucleotide exchange factor 4 (EPAC2) (AID 1645885). Note: % is set by controls: 0 for no effect and ±100 for the full control effect; nearly all actives have a fitted effect of over 25% in size.

Sequence of Calcium and integrin-binding protein 1 (Homo sapiens) (Q99828 whole entry, looked up): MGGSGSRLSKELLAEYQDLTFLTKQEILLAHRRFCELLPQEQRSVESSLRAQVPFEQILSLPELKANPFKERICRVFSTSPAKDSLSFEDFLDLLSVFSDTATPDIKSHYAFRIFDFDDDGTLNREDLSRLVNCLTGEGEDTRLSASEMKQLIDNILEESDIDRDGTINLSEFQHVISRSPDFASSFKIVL
Sequence of Rap guanine nucleotide exchange factor 3 (Homo sapiens) (O95398 whole entry, looked up): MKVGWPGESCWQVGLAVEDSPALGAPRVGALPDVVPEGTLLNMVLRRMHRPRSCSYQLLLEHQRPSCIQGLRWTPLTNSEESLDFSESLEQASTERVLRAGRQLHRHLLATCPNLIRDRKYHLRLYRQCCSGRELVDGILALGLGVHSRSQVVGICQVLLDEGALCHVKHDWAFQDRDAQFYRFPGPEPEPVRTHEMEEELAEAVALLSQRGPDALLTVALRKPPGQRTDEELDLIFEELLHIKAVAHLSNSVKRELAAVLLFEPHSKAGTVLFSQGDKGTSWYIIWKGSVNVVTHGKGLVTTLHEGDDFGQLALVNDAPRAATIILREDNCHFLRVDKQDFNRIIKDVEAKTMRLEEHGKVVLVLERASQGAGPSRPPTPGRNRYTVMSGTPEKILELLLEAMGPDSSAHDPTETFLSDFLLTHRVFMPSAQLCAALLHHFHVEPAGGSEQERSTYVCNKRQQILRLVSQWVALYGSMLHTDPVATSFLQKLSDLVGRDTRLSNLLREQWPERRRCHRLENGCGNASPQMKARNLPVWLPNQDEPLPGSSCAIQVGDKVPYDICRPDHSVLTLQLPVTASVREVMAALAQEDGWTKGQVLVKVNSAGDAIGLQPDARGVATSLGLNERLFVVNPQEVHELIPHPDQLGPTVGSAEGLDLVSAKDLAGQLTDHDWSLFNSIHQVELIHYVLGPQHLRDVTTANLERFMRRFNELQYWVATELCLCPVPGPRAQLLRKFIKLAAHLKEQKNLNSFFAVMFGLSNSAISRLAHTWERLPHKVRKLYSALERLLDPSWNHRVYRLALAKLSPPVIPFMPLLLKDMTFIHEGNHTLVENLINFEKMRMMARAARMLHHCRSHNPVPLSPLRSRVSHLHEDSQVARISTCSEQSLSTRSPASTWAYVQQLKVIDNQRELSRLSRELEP
Sequence of Rap guanine nucleotide exchange factor 4 (Homo sapiens) (Q8WZA2 whole entry, looked up): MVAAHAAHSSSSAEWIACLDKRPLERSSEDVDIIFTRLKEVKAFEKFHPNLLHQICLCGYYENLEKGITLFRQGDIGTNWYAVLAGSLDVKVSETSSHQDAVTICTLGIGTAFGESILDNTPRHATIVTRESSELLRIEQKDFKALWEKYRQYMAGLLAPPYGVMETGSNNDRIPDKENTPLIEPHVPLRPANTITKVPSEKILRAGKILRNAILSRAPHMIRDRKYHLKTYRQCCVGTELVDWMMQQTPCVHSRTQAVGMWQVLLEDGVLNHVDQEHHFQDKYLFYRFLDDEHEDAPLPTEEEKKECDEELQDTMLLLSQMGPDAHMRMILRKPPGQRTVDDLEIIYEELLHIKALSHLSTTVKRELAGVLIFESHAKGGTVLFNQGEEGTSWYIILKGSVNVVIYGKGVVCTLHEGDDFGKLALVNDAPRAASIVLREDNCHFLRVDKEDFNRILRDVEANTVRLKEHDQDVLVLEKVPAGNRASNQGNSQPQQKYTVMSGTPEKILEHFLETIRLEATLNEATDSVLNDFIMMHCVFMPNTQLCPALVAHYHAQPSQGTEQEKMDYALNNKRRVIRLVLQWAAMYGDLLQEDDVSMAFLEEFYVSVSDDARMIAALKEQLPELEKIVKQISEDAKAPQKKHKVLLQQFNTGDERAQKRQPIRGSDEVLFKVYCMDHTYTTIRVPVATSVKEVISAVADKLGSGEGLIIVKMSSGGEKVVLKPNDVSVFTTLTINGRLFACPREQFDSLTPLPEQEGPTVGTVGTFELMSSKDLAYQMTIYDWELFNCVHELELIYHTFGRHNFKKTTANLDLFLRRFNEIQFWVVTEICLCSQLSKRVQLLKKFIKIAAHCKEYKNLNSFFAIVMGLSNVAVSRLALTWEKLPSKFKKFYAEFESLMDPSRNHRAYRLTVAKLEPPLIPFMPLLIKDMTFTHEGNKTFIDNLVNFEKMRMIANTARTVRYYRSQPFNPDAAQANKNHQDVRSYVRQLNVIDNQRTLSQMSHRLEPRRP
Sequence of N-terminal Xaa-Pro-Lys N-methyltransferase 1 (Homo sapiens) (Q9BV86 whole entry, looked up): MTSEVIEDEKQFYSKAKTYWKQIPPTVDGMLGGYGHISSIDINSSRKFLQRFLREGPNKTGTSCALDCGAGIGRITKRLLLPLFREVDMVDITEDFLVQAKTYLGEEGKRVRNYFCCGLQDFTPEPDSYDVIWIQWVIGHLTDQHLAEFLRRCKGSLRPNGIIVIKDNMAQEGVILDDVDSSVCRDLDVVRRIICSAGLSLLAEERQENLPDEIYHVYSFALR
Sequence of Tyrosine-protein kinase Yes (Homo sapiens) (P07947 whole entry, looked up): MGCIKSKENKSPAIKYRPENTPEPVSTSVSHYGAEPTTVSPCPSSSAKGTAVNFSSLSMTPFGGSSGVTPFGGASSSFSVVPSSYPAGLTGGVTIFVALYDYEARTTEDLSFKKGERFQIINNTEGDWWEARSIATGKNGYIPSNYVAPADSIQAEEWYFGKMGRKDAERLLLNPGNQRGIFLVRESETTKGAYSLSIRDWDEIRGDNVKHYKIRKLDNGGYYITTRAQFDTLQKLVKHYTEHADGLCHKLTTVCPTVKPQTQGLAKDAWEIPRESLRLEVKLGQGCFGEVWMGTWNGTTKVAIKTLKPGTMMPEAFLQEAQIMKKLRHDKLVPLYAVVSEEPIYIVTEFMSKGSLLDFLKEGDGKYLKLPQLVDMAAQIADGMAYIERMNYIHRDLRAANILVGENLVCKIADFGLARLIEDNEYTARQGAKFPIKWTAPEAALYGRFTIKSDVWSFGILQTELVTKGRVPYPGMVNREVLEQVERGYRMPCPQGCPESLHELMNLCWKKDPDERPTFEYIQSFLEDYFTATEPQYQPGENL

As to `O=C1Nc2ccc(C(=O)c3ccco3)cc2/C1=C/c1cc(Cl)c(O)c(Cl)c1`, the Potency in assay [1] is 463 nM (active); in assay [4], 2400 nM (active). Besides, the call in [2] was inactive. In addition, the Potency result in assay [3] is “inactive”.
For the molecule `CCC(=O)NC(c1cccs1)c1cc(Cl)c2cccnc2c1O` (stereo unspecified), the Potency result in assay [3] and in assay [5] was “inactive” each time. The molecule was called inactive in [6], in assay [7], in assay [8] and in assay [9].
`COc1ccc(N2C(=O)c3ccccc3C2=O)cc1`: the Potency result in assay [3], in assay [5] and in [10] was “inactive” each time. Besides, the outcome in [6], in [7], in assay [8] and in [9] was inactive.
As for `Cc1cccc(-c2ccc3ncnc(NCc4cccs4)c3c2)c1`, in assay [3], the Potency result is “inactive”. Further, the Potency in assay [4] is 10000 nM (active).
For `CCC(=O)NC(c1cccs1)c1cc(Cl)c2ccccc2c1O` (stereo unspecified), the Potency result in assay [3] and in [5] was “inactive” in each case. For the same molecule, the molecule was classed as inactive in [6] and in assay [8]. The activation is 0.826% [at 17.1 µM] in [7] and 29.3% [at 30.8 µM] in assay [9]. For the same molecule, the activity change, negative = inhibition in assay [10] was -13.9% [at 12.7 µM].
